Values without a mark were called inactive. Results filed as inconclusive are left out. Entries that show only a call come without a potency. Activity calls are given as the source filed them. Unless noted, the call rests on the fitted dose curve; in most records, active means well fitted curve in the direction sought with a large enough effect in the repeat runs; inconclusive means weak or mixed curves; inactive means no such curve, though single readings can be large; an effect the other way counts as inactive or inconclusive.
Experiments:
[1] = A CellTox Green Cytotoxicity Assay to monitor cytotoxicity in HepG2 cells - 0 hour (AID 1224882); further: nearly all actives have a fitted effect of over 35% in size
Summary of the method: (§1)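 Measurements at 0, 8, 16, 24, 32 and 40 h of treatment captured CellTox Green fluorescence in HepG2 cells that had been co-plated with reagent and preincubated 5 h at 37 C/5% CO2.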

[2] = qHTS RealTime-Glo MT Cell Viability Assay in HEK293 cells - 24 hour (AID 1224886); further: top concentration of the series differs between compounds; nearly all actives have a fitted effect of over 50% in size
Summary of the method: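 Reads taken at 0, 8, 16, 24, 32 and 40 h from the same wells. HEK293 cells (600/well) carried RealTime-Glo reagents from seeding, with compound added after a 5 h settle at 37 C.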

[3] = A CellTox Green Cytotoxicity Assay to monitor cytotoxicity in HepG2 cells - 8 hour (AID 1224890); further: nearly all actives have a fitted effect of over 45% in size; further: potency means the concentration at half of the fitted maximal effect
Summary of the method: as §1

[4] = qHTS assay to identify small molecule antagonists of the androgen receptor (AR) signaling pathway using the MDA cell line in the presence of 0.5 nM R1881 - cell viability counter screen (AID 1259242); further: nearly all actives have a fitted effect of over 45% in size
Summary of the method: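 Concentration-response screen of compounds for toxicity in MDA-kb2 reporter cells: 16 hr at 37C with 0.5 nM R1881, endpoint live-cell protease fluorescence measured in the reporter wells.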

[5] = qHTS assay to identify small molecule HDAC inhibitors (AID 1259364); further: potency means the concentration at half of the fitted maximal effect;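 further: wild-type HCT-116 cells with endogenous class I/II HDAC activity; nearly all actives have a fitted effect of over 45% in size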
Summary of the method: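 Screening used wild-type human colon HCT-116 cells incubated overnight, dosed with compounds for 2 hours, and assayed with a homogeneous luminogenic HDAC I/II reagent for 30 minutes at room temperature.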

[6] = qHTS assay to identify small molecule HDAC inhibitors - cell viability counter screen (AID 1259365); further: series mostly up to about 92 µM; nearly all actives have a fitted effect of over 50% in size
Summary of the method: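 HCT-116 wild-type, overnight attachment; 2hr drug exposure, 37C; CellTiter-Glo luminescent ATP readout after 30min RT.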

[7] = qHTS assay to identify small molecule agonists of the sonic hedgehog signaling (Shh) pathway - cell viability counter screen (AID 1259366); further: nearly all actives have a fitted effect of over 50% in size; further: potency means the concentration at half of the fitted maximal effect
Summary of the method: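 Compounds in DMSO were pin-transferred onto 3T3 Gli1-Luc cells that had settled 4hr; plates then stood 24hr at 37C and 5% CO2. One hour before the end, CellTiter-Fluor was added and fluorescence recorded.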

[8] = qHTS assay to identify small molecule antagonists of the sonic hedgehog signaling (Shh) pathway - cell viability counter screen (AID 1259367); further: nearly all actives have a fitted effect of over 55% in size; further: potency means the concentration at half of the fitted maximal effect
Summary of the method: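 CellTiter-Fluor signal in conditioned medium-stimulated 3T3 Gli1-Luc cells, 23 hr compound exposure, 37C.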

[9] = qHTS assay to identify small molecule agonists of the sonic hedgehog signaling (Shh) pathway (AID 1259368; calls by dose curve;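 further: NIH/3T3-derived 3T3Gli1-Luc cells carrying a stable Gli1-driven firefly luciferase reporter; series mostly up to about 92 µM; nearly all actives have a fitted effect of over 15% in size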)
Summary of the method: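 Hedgehog pathway agonism scored by increased firefly luciferase luminescence in 3T3Gli1-Luc cells treated 24 hr at 37 C; detection used a 30 min room-temperature reagent incubation.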

[10] = qHTS assay to identify small molecule antagonists of the sonic hedgehog signaling (Shh) pathway (AID 1259369; calls by dose curve; further: nearly all actives have a fitted effect of over 45% in size; further: potency means the concentration at half of the fitted maximal effect)
Summary of the method: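 NIH/3T3 stable Gli1-Luc clone, 2,000 cells/well, 4hr settle; cpd + conditioned medium 24hr; Luc reagent 30min RT; luminescence.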

[11] = A CellTox Green Cytotoxicity Assay to monitor cytotoxicity in HEK293 cells - 8 hour (AID 1224884); further: nearly all actives have a fitted effect of over 35% in size
Summary of the method: (§2)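 Tox21 screen in HEK293: membrane-impermeant cyanine dye fluoresces on binding dead-cell DNA; compound pinned 5 h post-seeding, plates held at 37 C, signal read repeatedly through 40 h.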

[12] = qHTS RealTime-Glo MT Cell Viability Assay in HepG2 cells - 16 hour (AID 1224885); further: nearly all actives have a fitted effect of over 50% in size
Summary of the method: (§3)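 HepG2 suspension premixed with RealTime-Glo reagents is plated at 600 cells per well and left 5 h at 37 C/5% CO2. Compounds in DMSO then go in, and bioluminescence reflecting viable cell number is recorded over 40 h.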

[13] = qHTS RealTime-Glo MT Cell Viability Assay in HEK293 cells - 8 hour (AID 1224887)
Summary of the method: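 HEK293 + NanoLuc + prosubstrate, 600 cells/well; 5 h, 37 C/5% CO2; compound 23 nL in DMSO by pintool; 37 C; luminescence read at 0, 8, 16, 24, 32 and 40 h time points.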

[14] = qHTS RealTime-Glo MT Cell Viability Assay in HepG2 cells - 0 hour (AID 1224889); further: nearly all actives have a fitted effect of over 50% in size
Summary of the method: as §3

[15] = qHTS assay to identify small molecule antagonists of the estrogen receptor alpha (ER-alpha) signaling pathway using the BG1 cell line in the presence of 0.1 nM 17-beta-estradiol - cell viability counter screen (AID 1259241); further: nearly all actives have a fitted effect of over 40% in size
Summary of the method: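 Following 5 days in phenol red-free medium with charcoal-stripped serum, VM7Luc4E2 cells received test compounds alongside 0.1 nM 17beta-estradiol (final) at 37C for 22 hr. Live cells were then quantified via protease-substrate fluorescence.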

[16] = target: Androgen receptor (Homo sapiens) (UniProt P10275); assay: qHTS assay to identify small molecule antagonists of the androgen receptor (AR) signaling pathway using the MDA cell line in the presence of 0.5 nM R1881 (AID 1259243); further: nearly all actives have a fitted effect of over 50% in size
Summary of the method: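 With R1881 held at 0.5 nM (final), compound effects on MMTV-luciferase expression in MDA-kb2 cells were scored by luminescence after a 16 hr, 37C incubation.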

[17] = target: Estrogen receptor (Homo sapiens) (UniProt P03372); assay: qHTS assay to identify small molecule antagonists of the estrogen receptor alpha (ER-alpha) signaling pathway using the BG1 cell line in the presence of 0.1 nM 17-beta-estradiol (AID 1259244); further: nearly all actives have a fitted effect of over 50% in size
Summary of the method: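 Compounds were tested against 0.1 nM (final) 17beta-estradiol in VM7Luc4E2 cells, which express full-length ER-alpha and an ERE-luciferase reporter; luminescence was recorded following 22 h exposure.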

[18] = A CellTox Green Cytotoxicity Assay to monitor cytotoxicity in HepG2 cells - 32 hour (AID 1224883); further: nearly all actives have a fitted effect of over 50% in size
Summary of the method: as §1

[19] = A CellTox Green Cytotoxicity Assay to monitor cytotoxicity in HEK293 cells - 16 hour (AID 1224888); further: nearly all actives have a fitted effect of over 35% in size
Summary of the method: as §2

[20] = qHTS assay to identify small molecule phospholipidosis (PLD) inducers (AID 1259344; active means well fitted curve in the direction sought with a large enough effect; an effect the other way counts as inactive or inconclusive)
Summary of the method: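 Accumulated phospholipid, stained red by LipidTOX during 24 h compound treatment of HepG2 cells at 37 C, is quantified from images as pit number and intensity, normalised per cell using Hoechst-stained nuclei.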

Sequence of Estrogen receptor (Homo sapiens) (P03372 whole entry, looked up): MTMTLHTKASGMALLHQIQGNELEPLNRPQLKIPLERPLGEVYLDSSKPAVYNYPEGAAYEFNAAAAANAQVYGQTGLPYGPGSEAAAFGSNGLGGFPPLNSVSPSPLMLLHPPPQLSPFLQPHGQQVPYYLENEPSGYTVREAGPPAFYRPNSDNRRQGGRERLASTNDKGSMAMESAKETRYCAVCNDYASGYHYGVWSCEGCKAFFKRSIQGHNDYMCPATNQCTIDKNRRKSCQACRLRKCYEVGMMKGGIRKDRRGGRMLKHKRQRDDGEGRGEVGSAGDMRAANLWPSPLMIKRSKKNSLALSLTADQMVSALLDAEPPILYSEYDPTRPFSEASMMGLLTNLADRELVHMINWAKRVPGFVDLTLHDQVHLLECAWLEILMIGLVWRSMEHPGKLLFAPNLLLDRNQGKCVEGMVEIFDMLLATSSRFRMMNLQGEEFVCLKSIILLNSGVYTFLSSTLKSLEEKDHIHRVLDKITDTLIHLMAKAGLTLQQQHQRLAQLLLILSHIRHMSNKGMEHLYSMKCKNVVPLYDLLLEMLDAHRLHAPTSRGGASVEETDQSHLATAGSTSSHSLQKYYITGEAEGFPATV
Sequence of Androgen receptor (Homo sapiens) (P10275 whole entry, looked up): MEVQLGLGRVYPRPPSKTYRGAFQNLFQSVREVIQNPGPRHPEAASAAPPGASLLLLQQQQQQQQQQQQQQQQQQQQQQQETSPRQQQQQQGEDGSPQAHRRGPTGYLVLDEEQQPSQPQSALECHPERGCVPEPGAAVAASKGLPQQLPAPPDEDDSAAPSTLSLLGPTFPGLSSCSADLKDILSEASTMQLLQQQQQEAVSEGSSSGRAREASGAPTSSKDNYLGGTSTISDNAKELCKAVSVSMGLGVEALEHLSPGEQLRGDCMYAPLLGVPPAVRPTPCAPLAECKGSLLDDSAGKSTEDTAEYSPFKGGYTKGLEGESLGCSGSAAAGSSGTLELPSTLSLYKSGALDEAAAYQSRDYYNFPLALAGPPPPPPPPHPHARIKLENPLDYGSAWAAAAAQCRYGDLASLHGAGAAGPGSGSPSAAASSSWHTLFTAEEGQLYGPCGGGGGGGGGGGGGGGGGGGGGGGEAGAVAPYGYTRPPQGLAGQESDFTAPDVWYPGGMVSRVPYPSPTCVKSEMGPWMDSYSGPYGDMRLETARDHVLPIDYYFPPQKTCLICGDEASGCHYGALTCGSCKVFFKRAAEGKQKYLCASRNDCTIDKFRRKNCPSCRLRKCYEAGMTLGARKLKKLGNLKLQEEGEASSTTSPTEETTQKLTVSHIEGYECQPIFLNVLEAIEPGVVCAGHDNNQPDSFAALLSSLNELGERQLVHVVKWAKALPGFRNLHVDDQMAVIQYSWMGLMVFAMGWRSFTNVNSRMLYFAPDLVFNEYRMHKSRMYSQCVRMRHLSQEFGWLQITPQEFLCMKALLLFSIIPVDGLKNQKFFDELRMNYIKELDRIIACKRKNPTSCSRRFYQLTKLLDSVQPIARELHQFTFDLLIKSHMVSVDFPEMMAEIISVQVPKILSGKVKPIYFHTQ

Compound | Potency [1] | Potency [2] | Potency [3] | outcome [4] | Potency [5] | outcome [6] | Potency [7] | Potency [8] | Potency [9] | Potency [10] | Potency [11] | outcome [12] | Potency [13] | Potency [14] | Potency [15] | Potency [16] | Potency [17] | Potency [18] | Potency [19] | outcome [20]
CCOC(=O)COc1ccc2c(c1)CC(NCC(O)c1cccc(Cl)c1)CC2 (stereo unspecified) | inactive | inactive | 44 µM (active) | inactive | inactive | inactive | 21.9 µM (active) | 27.5 µM (active) | inactive | 27.5 µM (active) |  |  |  |  |  |  |  |  |  | 
CC(C)(C)c1cccc(O)c1 | inactive |  | inactive | inactive | inactive | inactive | inactive | inactive | inactive | inactive | inactive | inactive | inactive | inactive | inactive | inactive | inactive |  |  | 
COC(=O)N[C@H](C(=O)N[C@@H](Cc1ccccc1)[C@@H](O)CN(Cc1ccc(-c2ccccn2)cc1)NC(=O)[C@@H](NC(=O)OC)C(C)(C)C)C(C)(C)C |  | inactive |  | inactive | inactive | inactive |  |  | inactive |  | inactive | inactive | inactive |  | inactive |  | inactive |  |  | 
NCCCN1CCN(CCCN)CC1 | inactive | inactive | inactive | inactive | inactive | inactive |  | inactive | inactive | inactive |  | inactive | inactive | inactive | inactive | inactive | inactive |  |  | 
COc1cc2c(cc1N)oc1ccccc12 | inactive |  | inactive | inactive |  | inactive |  | 62.4 µM (active) | inactive | 27.9 µM (active) |  | inactive |  | inactive | inactive |  |  | inactive | inactive | 
CCC1(C)NC(=O)NC1=O (stereo unspecified) | inactive |  | inactive | inactive | inactive | inactive | inactive | inactive |  | inactive | inactive | inactive |  | inactive | inactive |  |  |  | inactive | 
CS(=O)(=O)c1ccc([C@@H](O)[C@@H](CF)NC(=O)C(Cl)Cl)cc1 | inactive | inactive | inactive | inactive | inactive | inactive | inactive | inactive | inactive |  |  |  | inactive | inactive | inactive |  | inactive | inactive | inactive | inactive
COc1ccccc1N1CCN(CCCNc2cc(=O)n(C)c(=O)n2C)CC1 | inactive |  | inactive | inactive | inactive | inactive | inactive | inactive | inactive | inactive |  | inactive |  | inactive | inactive |  |  | inactive |  | inactive
Cc1ccc(C(C)C)cc1O | inactive | inactive | inactive | inactive | inactive | inactive | inactive | inactive | inactive | inactive | inactive |  | inactive | inactive | inactive |  |  |  |  | 
CC1=NN(c2cc(Cl)c(S(=O)(=O)O)cc2Cl)C(=O)C1N=Nc1ccc(S(=O)(=O)O)cc1 (stereo unspecified) | inactive | inactive | inactive |  | 27.3 µM (active) | inactive |  |  | inactive | inactive | inactive | inactive | inactive |  |  |  |  |  | inactive | 
Cc1onc(-c2ccccc2)c1C(=O)Cl | inactive | inactive |  | inactive | inactive | inactive | inactive | inactive | inactive | inactive | inactive |  | inactive | inactive | inactive |  |  |  |  | 
CCCCNCCCC | inactive |  | inactive | inactive | inactive | inactive | inactive | inactive |  | inactive |  | inactive |  | inactive | inactive |  |  | inactive |  | 

Reference: PubChem BioAssay (Tox21)
